According to PubChem BioAssay AID1159580 (chemical genetic matrix, 2015):
In all, about 5,500 compounds went through this assay and about 2,000 (36%) were called active. Another 18% or so got no clear call; they are omitted. Cut-off read from the data, not from the text of the source: active = normalized growth mostly below about 0.91 (no sharp cut-off); inconclusive = no clear call, values can overlap the other calls; inactive = mostly above about 0.92. Some of the results follow.

Assay: chemical genetic growth profiling, strain panel (AID 1159580);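 note: tested at 20 µM; growth read once vehicle control cultures reached saturation at 30 °C; 1 = growth at the plate median or of vehicle wells; lower values mean less growth of the strain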
Conditions: growth OD
[1] = S. cerevisiae deletion strains, locus YDL101C, strain DUN1, stronger effect = lower value
[2] = S. cerevisiae deletion strains, locus YHR030C, strain SLT2, stronger effect = lower value

Measured: normalized growth

CCn1nc(C)cc1C(=O)Sc1cccc(Br)c1
inactive: S. cerevisiae deletion strains, locus YAR019C, strain CDC15, stronger effect = lower value 0.917 | S. cerevisiae deletion strains, locus YBL105C, strain PKC1, stronger effect = lower value 0.934 | S. cerevisiae deletion strains, locus YBR135W, strain CKS1, stronger effect = lower value 0.91 | S. cerevisiae deletion strains, locus YBR136W, strain MEC1, stronger effect = lower value 0.942 | S. cerevisiae deletion strains, locus YBR160W, strain CDC28, stronger effect = lower value 0.924 | S. cerevisiae deletion strains, locus YDL017W, strain CDC7, stronger effect = lower value 0.935 | S. cerevisiae deletion strains, locus YDL028C, strain MPS1, stronger effect = lower value 0.924 | [1] 0.951 | S. cerevisiae deletion strains, locus YDL108W, strain KIN28, stronger effect = lower value 0.93 | S. cerevisiae deletion strains, locus YDL132W, strain cdc53, stronger effect = lower value 0.922 | S. cerevisiae deletion strains, locus YDL214C, strain PRR2, stronger effect = lower value 0.706 | S. cerevisiae deletion strains, locus YDR052C, strain DBF4, stronger effect = lower value 0.971 | S. cerevisiae deletion strains, locus YDR054C, strain cdc34, stronger effect = lower value 0.885 | S. cerevisiae deletion strains, locus YDR226W, strain ADK1, stronger effect = lower value 0.925 | S. cerevisiae deletion strains, locus YER133W, strain GLC7, stronger effect = lower value 0.784 | S. cerevisiae deletion strains, locus YFL029C, strain CAK1, stronger effect = lower value 0.904 | S. cerevisiae deletion strains, locus YFR003C, strain YPI1, stronger effect = lower value 0.932 | S. cerevisiae deletion strains, locus YFR028C, strain CDC14, stronger effect = lower value 0.933 | S. cerevisiae deletion strains, locus YGR040W, strain KSS1, stronger effect = lower value 0.747 | S. cerevisiae deletion strains, locus YGR052W, strain FMP48, stronger effect = lower value 0.725 | S. cerevisiae deletion strains, locus YHR082C, strain KSP1, stronger effect = lower value 0.626 | S. cerevisiae deletion strains, locus YIL147C, strain SLN1, stronger effect = lower value 0.933 | S. cerevisiae deletion strains, locus YJL095W, strain BCK1, stronger effect = lower value 0.551 | S. cerevisiae deletion strains, locus YJL128C, strain PBS2, stronger effect = lower value 0.913 | S. cerevisiae deletion strains, locus YJR016C, strain ILV3, stronger effect = lower value 0.921 | S. cerevisiae deletion strains, locus YJR066W, strain TOR1, stronger effect = lower value 0.543 | S. cerevisiae deletion strains, locus YKL048C, strain ELM1, stronger effect = lower value 0.924 | S. cerevisiae deletion strains, locus YKL101W, strain HSL1, stronger effect = lower value 0.786 | S. cerevisiae deletion strains, locus YKL193C, strain SDS22, stronger effect = lower value 0.927 | S. cerevisiae deletion strains, locus YKL203C, strain TOR2, stronger effect = lower value 0.746 | S. cerevisiae deletion strains, locus YML070W, strain DAK1, stronger effect = lower value 0.727 | S. cerevisiae deletion strains, locus YMR001C, strain CDC5, stronger effect = lower value 0.904 | S. cerevisiae deletion strains, locus YMR205C, strain PFK2 (second series), stronger effect = lower value 0.819 | S. cerevisiae deletion strains, locus YMR277W, strain FCP1, stronger effect = lower value 0.914 | S. cerevisiae deletion strains, locus YNL006W, strain LST8, stronger effect = lower value 0.917 | S. cerevisiae deletion strains, locus YNL161W, strain CBK1, stronger effect = lower value 0.937 | S. cerevisiae deletion strains, locus YNL183C, strain NPR1, stronger effect = lower value 0.629 | S. cerevisiae deletion strains, locus YNL207W, strain RIO2, stronger effect = lower value 0.918 | S. cerevisiae deletion strains, locus YNL222W, strain SSU72, stronger effect = lower value 0.917 | S. cerevisiae deletion strains, locus YOL078W, strain AVO1, stronger effect = lower value 0.91 | S. cerevisiae deletion strains, locus YOL136C, strain PFK27, stronger effect = lower value 0.701 | S. cerevisiae deletion strains, locus YOR119C, strain RIO1, stronger effect = lower value 0.741 | S. cerevisiae deletion strains, locus YOR329C, strain SCD5, stronger effect = lower value 0.935 | S. cerevisiae deletion strains, locus YPL204W, strain HRR25, stronger effect = lower value 0.676 | S. cerevisiae deletion strains, locus YPL209C, strain IPL1, stronger effect = lower value 0.936 | S. cerevisiae deletion strains, locus YPR025C, strain CCL1, stronger effect = lower value 0.935 | S. cerevisiae deletion strains, locus YPR106W, strain ISR1, stronger effect = lower value 0.97 | S. cerevisiae deletion strains, locus YPR111W, strain DBF20, stronger effect = lower value 0.955 | S. cerevisiae deletion strains, strain NNK1, stronger effect = lower value 0.963 | S. cerevisiae deletion strains, strain TSCII, stronger effect = lower value 0.908
active: S. cerevisiae deletion strains, locus YDR477W, strain SNF1, stronger effect = lower value 0.65 | S. cerevisiae deletion strains, locus YER123W, strain YCK3, stronger effect = lower value 0.592 | S. cerevisiae deletion strains, locus YFL009W, strain cdc4, stronger effect = lower value 0.883 | S. cerevisiae deletion strains, locus YFR019W, strain FAB1, stronger effect = lower value 0.737 | S. cerevisiae deletion strains, locus YGR092W, strain DBF2, stronger effect = lower value 0.332 | [2] 0.613 | S. cerevisiae deletion strains, locus YHR079C, strain IRE1, stronger effect = lower value 0.476 | S. cerevisiae deletion strains, locus YHR205W, strain SCH9, stronger effect = lower value 0.527 | S. cerevisiae deletion strains, locus YJL157C, strain FAR1, stronger effect = lower value 0.638 | S. cerevisiae deletion strains, locus YJR066W, strain TOR1 (second series), stronger effect = lower value 0.227 | S. cerevisiae deletion strains, locus YKL067W, strain YNK1, stronger effect = lower value 0.714 | S. cerevisiae deletion strains, locus YLR113W, strain HOG1, stronger effect = lower value 0.461 | S. cerevisiae deletion strains, locus YLR133W, strain CKI1, stronger effect = lower value 0.724 | S. cerevisiae deletion strains, locus YLR403W, strain SFP1, stronger effect = lower value 0.566 | S. cerevisiae deletion strains, locus YNL020C, strain ARK1, stronger effect = lower value 0.697 | S. cerevisiae deletion strains, locus YNL307C, strain MCK1 (second series), stronger effect = lower value 0.601 | S. cerevisiae deletion strains, locus YOR061W, strain CKA2, stronger effect = lower value 0.662 | S. cerevisiae deletion strains, locus YOR231W, strain MKK1, stronger effect = lower value 0.486 | S. cerevisiae deletion strains, locus YPL031C, strain PHO85, stronger effect = lower value 0.619 | S. cerevisiae deletion strains, locus YPL153C, strain RAD53, stronger effect = lower value 0.551 | S. cerevisiae deletion strains, locus YPL256C, strain CLN2, stronger effect = lower value 0.634

CCOC(=O)c1nnc2cc(C)nn2c1C
inactive: S. cerevisiae deletion strains, locus YAL013W, strain DEP1, stronger effect = lower value 0.981 | S. cerevisiae deletion strains, locus YBR229C, strain ROT2, stronger effect = lower value 1.01 | [1] 0.98 | S. cerevisiae deletion strains, locus YDR150W, strain NUM1, stronger effect = lower value 0.951 | S. cerevisiae deletion strains, locus YEL061C, strain CIN8, stronger effect = lower value 1 | S. cerevisiae deletion strains, locus YGR078C, strain PAC10, stronger effect = lower value 1 | [2] 1.01 | S. cerevisiae deletion strains, locus YHR087W, strain rtc3, stronger effect = lower value 1 | S. cerevisiae deletion strains, locus YJR043C, strain POL32, stronger effect = lower value 0.987 | S. cerevisiae deletion strains, locus YJR075W, strain HOC1, stronger effect = lower value 1.03 | S. cerevisiae deletion strains, locus YKL190W, strain CNB1, stronger effect = lower value 0.995 | S. cerevisiae deletion strains, locus YLR039C, strain RIC1, stronger effect = lower value 1.04 | S. cerevisiae deletion strains, locus YLR058C, strain SHM2 (second series), stronger effect = lower value 1.01 | S. cerevisiae deletion strains, locus YLR085C, strain ARP6, stronger effect = lower value 1 | S. cerevisiae deletion strains, locus YLR262C, strain YPT6, stronger effect = lower value 1.06 | S. cerevisiae deletion strains, locus YML094W, strain GIM5, stronger effect = lower value 0.968 | S. cerevisiae deletion strains, locus YMR219W, strain ESC1, stronger effect = lower value 1 | S. cerevisiae deletion strains, locus YMR263W, strain SAP30, stronger effect = lower value 0.95 | S. cerevisiae deletion strains, locus YMR307W, strain GAS1, stronger effect = lower value 0.989 | S. cerevisiae deletion strains, locus YNL128W, strain TEP1, stronger effect = lower value 1.01 | S. cerevisiae deletion strains, locus YNL153C, strain GIM3, stronger effect = lower value 0.988 | S. cerevisiae deletion strains, locus YNL298W, strain CLA4 (second series), stronger effect = lower value 1.03 | S. cerevisiae deletion strains, locus YNL322C, strain KRE1, stronger effect = lower value 1 | S. cerevisiae deletion strains, locus YNR030W, strain Alg12, stronger effect = lower value 1.03 | S. cerevisiae deletion strains, locus YPL055C, strain LGE1, stronger effect = lower value 0.923 | S. cerevisiae deletion strains, locus YPL241C, strain CIN2, stronger effect = lower value 0.986 | S. cerevisiae deletion strains, locus YPR135W, strain CTF4, stronger effect = lower value 1 | S. cerevisiae strains, strain wild type, stronger effect = lower value 1.02
